Measurements from PubChem BioAssay AID1159580 (chemical genetic matrix, 2015).
Where “and” joins values, the source holds several entries; their conditions need not be identical. Equal entries are not always repeated. About 2,000 (36%) of roughly 5,500 compounds were called active. About 18% were inconclusive and are not listed. No stated cut-off is given here; in the data, active means normalized growth mostly below about 0.91 (no sharp cut-off); inconclusive means no clear call, values can overlap the other calls; inactive means mostly above about 0.92. This is one part of the list.

Test: chemical genetic growth profiling, strain panel (AID 1159580);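 further: tested at 20 µM; growth read once vehicle control cultures reached saturation at 30 °C; 1 = growth at the plate median or of vehicle wells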
Settings: S. cerevisiae deletion strains, growth OD

Measured: normalized growth

O=C(O)CCCCCCCC(=O)O
inactive: locus YAL013W, strain DEP1, stronger effect = lower value 0.991 | locus YAL021C, strain ccr4, stronger effect = lower value 1.02 | locus YAL026C, strain drs2, stronger effect = lower value 1.04 | locus YAL030W, strain snc1, stronger effect = lower value 1.02 | locus YAL040C, strain CLN3, stronger effect = lower value 1.01 | locus YBL061C, strain skt5, stronger effect = lower value 1.01 | locus YBR009C, strain hhf1, stronger effect = lower value 1.01 | locus YBR021W, strain FUR4, stronger effect = lower value 0.999 | locus YBR023C, strain chs3, stronger effect = lower value 1.01 | locus YBR171W, strain sec66, stronger effect = lower value 1.03 | locus YBR229C, strain ROT2, stronger effect = lower value 0.956 | locus YBR231C, strain swc5, stronger effect = lower value 1.01 | locus YBR279W, strain paf1, stronger effect = lower value 0.991 | locus YCL011C, strain gbp2, stronger effect = lower value 1.02 | locus YCL016C, strain dcc1, stronger effect = lower value 1.03 | locus YCL029C, strain bik1, stronger effect = lower value 0.969 | locus YCL069W, strain vba3, stronger effect = lower value 1.02 | locus YCR088W, strain abp1, stronger effect = lower value 1.02 | locus YDL005C, strain med2, stronger effect = lower value 0.986 | locus YDL035C, strain GPR1, stronger effect = lower value 0.994 | locus YDL040C, strain nat1, stronger effect = lower value 0.999 | locus YDL074C, strain BRE1, stronger effect = lower value 0.982 | locus YDL101C, strain DUN1, stronger effect = lower value 0.981 | locus YDL134C, strain PPH21, stronger effect = lower value 0.96 | locus YDL185W, strain tfp1, stronger effect = lower value 0.982 | locus YDL192W, strain arf1, stronger effect = lower value 0.984 | locus YDR001C, strain nth1, stronger effect = lower value 1.03 | locus YDR069C, strain doa4, stronger effect = lower value 1 | locus YDR101C, strain arx1, stronger effect = lower value 0.991 | locus YDR137W, strain rgp1, stronger effect = lower value 0.99 | locus YDR150W, strain NUM1, stronger effect = lower value 0.974 | locus YDR159W, strain sac3, stronger effect = lower value 0.997 | locus YDR162C, strain NBP2, stronger effect = lower value 0.994 | locus YDR195W, strain ref2 0.997 | locus YDR297W, strain sur2, stronger effect = lower value 0.996 | locus YDR318W, strain mcm21, stronger effect = lower value 0.981 | locus YDR334W, strain swr1, stronger effect = lower value 1 | locus YDR335W, strain msn5, stronger effect = lower value 1 | locus YDR363W, strain ESC2, stronger effect = lower value 0.994 | locus YDR388W, stronger effect = lower value 0.98 | locus YDR392W, strain spt3, stronger effect = lower value 1.04 | locus YDR502C, strain sam2, stronger effect = lower value 0.986 | locus YEL003W, strain gim4, stronger effect = lower value 1.02 | locus YEL037C, strain rad23, stronger effect = lower value 1 | locus YEL061C, strain CIN8 (second series), stronger effect = lower value 1.03 | locus YEL061C, strain CIN8, stronger effect = lower value 0.989 | locus YER002W, strain NOP16, stronger effect = lower value 1.01 | locus YER015W, strain faa2, stronger effect = lower value 1 | locus YER016W, strain bim1, stronger effect = lower value 1.02 | locus YER110C, stronger effect = lower value 0.971 | locus YER111C, strain swi4, stronger effect = lower value 1.01 | locus YER155C, strain BEM2 (second series), stronger effect = lower value 1.07 | locus YER155C, strain BEM2, stronger effect = lower value 1 | locus YER167W, strain BCK2, stronger effect = lower value 1.02 | locus YFR010W, strain ubp6, stronger effect = lower value 1.01 | locus YGL078C, strain dbp3, stronger effect = lower value 0.983 | locus YGL086W, strain mad1, stronger effect = lower value 1 | locus YGL167C, strain pmr1, stronger effect = lower value 1.02 | locus YGL173C, strain kem1, stronger effect = lower value 1.02 | locus YGL227W, strain vid30, stronger effect = lower value 1.02 | locus YGL240W, strain doc1, stronger effect = lower value 1.01 | locus YGL248W, strain PDE1, stronger effect = lower value 0.992 | locus YGL253W, strain hxk2, stronger effect = lower value 1.02 | locus YGR078C, strain PAC10, stronger effect = lower value 0.99 and 1.01 | locus YGR135W, strain pre9, stronger effect = lower value 0.988 | locus YGR229C, strain SMI1, stronger effect = lower value 1 and 0.991 | locus YGR252W, strain gcn5, stronger effect = lower value 0.961 | locus YHR013C, strain ard1, stronger effect = lower value 1.04 | locus YHR027C, strain rpn1, stronger effect = lower value 1 | locus YHR030C, strain SLT2, stronger effect = lower value 0.993 and 0.979 | locus YHR079C, strain IRE1 (second series), stronger effect = lower value 0.988 | locus YHR079C, strain IRE1, stronger effect = lower value 0.982 | locus YHR094C, strain hxt1, stronger effect = lower value 0.995 | locus YHR129C, strain ARP1, stronger effect = lower value 0.96 | locus YHR142W, strain chs7, stronger effect = lower value 1.05 | locus YHR200W, strain rpn10, stronger effect = lower value 0.991 | locus YIL066C, strain RNR3, stronger effect = lower value 0.976 | locus YIL073C, strain SPO22, stronger effect = lower value 0.952 | locus YIL125W, strain kgd1, stronger effect = lower value 0.999 | locus YIR030C, strain dcg1, stronger effect = lower value 0.986 | locus YJL092W, strain hpr5, stronger effect = lower value 1.03 | locus YJL095W, strain BCK1 (second series), stronger effect = lower value 1.01 | locus YJL095W, strain BCK1, stronger effect = lower value 1.03 and 0.992 | locus YJL115W, strain asf1, stronger effect = lower value 1.01 | locus YJL129C, strain trk1, stronger effect = lower value 1.01 | locus YJL134W, strain LCB3, stronger effect = lower value 0.991 | locus YJL154C, strain vps35, stronger effect = lower value 1.03 | locus YJL164C, strain tpk1, stronger effect = lower value 1.03 | locus YJL166W, strain qcr8, stronger effect = lower value 1.02 | locus YJL168C, strain set2, stronger effect = lower value 0.99 | locus YJL187C, strain SWE1 (second series), stronger effect = lower value 0.976 | locus YJR043C, strain POL32, stronger effect = lower value 0.994 | locus YJR066W, strain TOR1, stronger effect = lower value 0.965 | locus YJR075W, strain HOC1, stronger effect = lower value 0.985 and 0.983
